BoNT-F LC inh: BoNT F light chain protease inhibition; 0.22% of 360,000 active; Multiplex microsphere protease cleavage assay, flow cytometry; AID 588497; inhibition, % at 10 µM; in the data active = inhibition above about 35%, passing the limit was not always enough; inconclusive = no clear call, values can overlap the other calls; note: plate controls were buffer without enzyme for full effect and enzyme alone for no effect
SSB-PriA inh: inhibitors of Klebsiella pneumoniae PriA binding to SSB C-terminal tail | 0.6% of 430,000 active | inhibition, % at 33 µM | AID 1272365 | AlphaScreen SSBct-PriA binding, biotinylated peptide; in the data active = inhibition mostly above about 37%, no sharp cut-off; inactive = mostly below about 20%;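 note: plate controls were negative control peptide for no effect and reference peptide for full effect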
BoNT A protease: inhibitors of Botulinum neurotoxin A light chain protease. inhibition, % at 10 µM. multiplex microsphere protease substrate cleavage, flow cytometry. 0.17% of 360,000 active. AID 588499; note: plate controls were buffer without enzyme for full effect and enzyme alone for no effect
Autofluor counter: flagged as autofluorescent in microsphere protease counterscreen | AID 624483 | fluorescence intensity (no concentration beside the values) | 3.1% of 360,000 active | compound autofluorescence counterscreen, microsphere flow cytometry; active compounds read high; in the data active = fluorescence intensity above about 16000; inconclusive = no clear call, values can overlap the other calls
Anthrax LF prot: anthrax lethal factor protease inhibition. multiplex microsphere protease cleavage assay, LF. AID 588501. 0.12% of 360,000 active. inhibition, % at 10 µM. P15917; note: plate controls were buffer without enzyme for full effect and enzyme alone for no effect
* hit, by the source's call; ! = not active in a repeat. Sampled rows, rich in hits. Any-hit rate of the full collection: about 3.1%. Cut-off read from the data, not from the text of the source, unless noted: active = inhibition above about 30%; inconclusive = no clear call, values can overlap the other calls; inactive = below that.

For CCN(c1ccccc1)S(=O)(=O)c1cc(OC)ccc1OC the results were BoNT-F LC inh 1, SSB-PriA inh 3, BoNT A protease 1, Autofluor counter 22526* and Anthrax LF prot -3.
Screening Cc1ccccc1CN1CCNC1=O returned BoNT-F LC inh -2, SSB-PriA inh 4, BoNT A protease 2, Autofluor counter 19805* and Anthrax LF prot -9.
`Cc1ccc(S(=O)(=O)Oc2ccc(C(c3c(C)[nH][nH]c3=O)c3c(C)[nH][nH]c3=O)cc2)cc1` gave BoNT-F LC inh -3, SSB-PriA inh 18, BoNT A protease -1, Autofluor counter 8095 and Anthrax LF prot 0.
`Cc1ccc(C=NNC(=O)c2cccs2)s1` gave SSB-PriA inh -11.
Screening CCNC(=S)NNC(=O)Nc1ccccc1 returned BoNT-F LC inh -1, SSB-PriA inh -16, BoNT A protease 0, Autofluor counter 23334* and Anthrax LF prot -5.
`COc1ccc(S(=O)(=O)Nc2ccc3oc(-c4ccccc4F)cc(=O)c3c2)cc1` gave SSB-PriA inh 6.
`CCC(=NCCCN(CC)CC)c1c(O)n(-c2ccccc2)c(=O)[nH]c1=O` gave BoNT-F LC inh -3, SSB-PriA inh -2, BoNT A protease -2, Autofluor counter 24318* and Anthrax LF prot 1.
`Cc1cc(C(=O)NCCCOC(C)C)c2ccccc2n1` gave BoNT-F LC inh 2, SSB-PriA inh -17, BoNT A protease 0, Autofluor counter 22118* and Anthrax LF prot 1.
Screening Cn1c(=O)oc2cc(S(=O)(=O)N3CCCC(C(=O)NCC4COc5ccccc5O4)C3)ccc21 (configuration not stated) returned BoNT-F LC inh -6, SSB-PriA inh 104*, BoNT A protease -1, Autofluor counter 4326 and Anthrax LF prot -18.
O=C(Cn1nnc(-c2ccc(N3CCOCC3)cc2)n1)N1CCOCC1 was read as SSB-PriA inh -5.
`CN(C)CCCN(C(=O)c1ccc(S(=O)(=O)N(C)C2CCCCC2)cc1)c1nc2ccc(F)cc2s1` gave SSB-PriA inh 4.
`O=C(NC1(C(F)(F)F)NC(=O)N(Cc2cccnc2)C1=O)c1ccccc1` (configuration not stated) gave BoNT-F LC inh -6, SSB-PriA inh 0, BoNT A protease -4, Autofluor counter 20881* and Anthrax LF prot -2.
`CCOC(=O)Cc1csc(NC(=O)c2ccco2)n1` gave BoNT-F LC inh 0, SSB-PriA inh -20, BoNT A protease 1, Autofluor counter 20219* and Anthrax LF prot -6.
`Cc1ccc(Oc2nn[nH]n2)cc1` gave BoNT-F LC inh 4, SSB-PriA inh -9, BoNT A protease 0, Autofluor counter 11115 and Anthrax LF prot 0.
For Brc1ccc2c(c1)OCCSCCOCCSCCO2 the results were SSB-PriA inh 43*.
`CCOc1ccc(NC(=O)CSc2ncc(-c3ccc(F)cc3)n2Cc2ccco2)cc1` gave BoNT-F LC inh 0, SSB-PriA inh 43*, BoNT A protease -1, Autofluor counter 4260 and Anthrax LF prot -2.
`CCN(CCNC(=O)C1CCN(Cc2nc(-c3ccc(Cl)cc3)oc2C)CC1)c1ccccc1` gave BoNT-F LC inh -9, SSB-PriA inh 46*, BoNT A protease -5, Autofluor counter 22915* and Anthrax LF prot -4.
For COc1cc(C2SCC(=O)Nc3c2c(C)nn3-c2ccccc2)cc(OC)c1OC (configuration not stated) the results were BoNT-F LC inh 4, SSB-PriA inh -5, BoNT A protease 3, Autofluor counter 19341* and Anthrax LF prot -2.
`C=CCOC(=O)C1=C(C)NC(C)=C(C(=O)OCC=C)C1/C=C/c1ccccc1` gave BoNT-F LC inh -6, SSB-PriA inh -42, BoNT A protease 0, Autofluor counter 3810 and Anthrax LF prot -4.
For Cc1ccc(-c2cn3cccnc3n2)cc1NC(=O)COc1ccccc1 the results were SSB-PriA inh -6.
`CCOC(=O)Cc1csc(NC(=O)NC2(C(F)(F)F)Oc3ccccc3O2)n1` gave BoNT-F LC inh -4, SSB-PriA inh -23, BoNT A protease -1, Autofluor counter 16388* and Anthrax LF prot -4.
For CCOC(=O)C1CCN(C(=O)c2ccc3c(c2)OCCO3)CC1 the results were BoNT-F LC inh -4, SSB-PriA inh -9, BoNT A protease 0, Autofluor counter 4181 and Anthrax LF prot 3.
`COc1ccccc1N1CCN(c2cc(=O)n(-c3ccc(Br)cc3)c(=O)[nH]2)CC1` gave BoNT-F LC inh 10, SSB-PriA inh -11, BoNT A protease 6, Autofluor counter 21225* and Anthrax LF prot -2.
`Cc1ccc(S(=O)(=O)N2CCN(C(=O)C3COc4ccccc4O3)CC2)cc1C` (configuration not stated) gave BoNT-F LC inh 5, SSB-PriA inh -17, BoNT A protease inconclusive, Autofluor counter 19329* and Anthrax LF prot -3.
Screening Cc1[nH]n(-c2ccccc2)c(=O)c1N=Nc1cccc([N+](=O)[O-])c1 returned BoNT-F LC inh 42*, SSB-PriA inh -7, BoNT A protease -2, Autofluor counter 4038 and Anthrax LF prot -8.
CCOc1ccc(-c2[nH]ncc2-c2nc(-c3cccc(C)c3)no2)cc1Cl was read as SSB-PriA inh -29.
